# From article PMC11995724, “Antibiotic target discovery by integrated phenotypic and activity-based profiling of electrophilic fragments” (Cell chemical biology, 2025)
# Screen size: about 3,200 compounds; about 75 (2%) showed an effect of 50% or more. Many of the other results were omitted from the sample, so strong results are more common in it than they were.
# Test system: T1, S. aureus MSSA476
# T1 construct: MSSA476
# Design: species or system S. aureus MSSA476 (TSB) or V. cholerae SAD30 (LB); 384-well bacterial growth screen at 25 uM, OD600 relative to DMSO control
# Settings: 25 µM; inhibitor
row,Compound,% of control remaining
1,"CCn1c(-c2ccccc2)c(C(=O)CCl)c2ccccc21 [10-E12, 2-chloro-1-(1-ethyl-2-phenyl-1H-indol-3-yl)ethan-1-one]",-0.3125%
2,"N#Cc1ccc(NC(=O)CCl)cc1Cl [4-N03, 2-chloro-N-(3-chloro-4-cyanophenyl)acetamide]",74.7022%
3,"C=CC(=O)Nc1ccc(C(=O)N2CCC3(CC2)OCCCO3)cc1 [2-D16, N-(4-{1,5-dioxa-9-azaspiro[5.5]undecane-9-carbonyl}phenyl)prop-2-enamide]",123.586%
4,"CC(Cl)C(=O)c1ccc(Cl)cc1 (stereo not shown) [10-O04, 2-chloro-1-(4-chlorophenyl)propan-1-one]",129.063%
